Laboratory results taken from paper PMC5913336, “True equilibrium measurement of transcription factor-DNA binding affinities using automated polarization microscopy”.

These sequences were tested against T1, Hb (Drosophila melanogaster, UniProt P05084 225-364) (assay: FP; 33 mM phosphate pH 7.0, 90 mM NaCl, 0.01% Tween 20, 0.1 mM DTT, 0.5% agarose; room temperature). Conditions: tags: N-GST (pGEX-6P-1, kept); dsDNA, one strand shown.
T1 sequence: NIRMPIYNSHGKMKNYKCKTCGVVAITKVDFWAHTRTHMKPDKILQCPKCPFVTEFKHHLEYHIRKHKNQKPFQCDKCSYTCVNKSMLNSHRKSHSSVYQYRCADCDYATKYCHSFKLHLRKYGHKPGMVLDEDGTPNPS
With AGTTTTTTCGGC the binding signal was 5.64 Kd / Kd of best base at the position.
For AGTTATTTAGGC, the binding signal was 10.2 Kd / Kd of best base at the position.
With AGTTTTGTAGGC the binding signal was 9.72 Kd / Kd of best base at the position.
With AGTCTTTTAGGC the binding signal was 8.66 Kd / Kd of best base at the position.
For AGTTTTTTAAGC, the binding signal was 1.31 Kd / Kd of best base at the position.

What follows are sequences tested against T2, Hkb (Drosophila melanogaster, UniProt Q9VN10 181-296) in the same assay as above. Conditions: tags: N-GST (pGEX-6P-1, kept); dsDNA, one strand shown.
T2 sequence: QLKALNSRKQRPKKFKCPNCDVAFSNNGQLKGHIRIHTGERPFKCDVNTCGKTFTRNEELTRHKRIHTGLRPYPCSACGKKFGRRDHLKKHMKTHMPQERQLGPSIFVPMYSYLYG
With AAGGGGCGAGAT the binding signal was 75.8 Kd / Kd of best base at the position.
AAGGGGCTTGAT was tested, and the binding signal was 235 Kd / Kd of best base at the position.
In the case of AAGGGGTGTGAT, the binding signal is reported as 277 Kd / Kd of best base at the position.
For AAGGGGCGTCAT, the binding signal was 134 Kd / Kd of best base at the position.
AGGGGGCGTGAT was tested, and the binding signal was 5.34 Kd / Kd of best base at the position.
With AAGCGGCGTGAT the binding signal was 121 Kd / Kd of best base at the position.
With GAGGGGCGTGAT the binding signal was 3 Kd / Kd of best base at the position.
CAGGGGCGTGAT was tested, and the binding signal was 6.48 Kd / Kd of best base at the position.
With AAGGGGCGTGTT the binding signal was 150 Kd / Kd of best base at the position.
With AATGGGCGTGAT the binding signal was 1.81 Kd / Kd of best base at the position.
In the case of AAGGGGCGTGCT, the binding signal is reported as 119 Kd / Kd of best base at the position.
AAGGGGCGTGGT was tested, and the binding signal was 127 Kd / Kd of best base at the position.
With AAGGGGCGTTAT the binding signal was 124 Kd / Kd of best base at the position.
For AAGGGGCGTGAC, the binding signal was 1.18 Kd / Kd of best base at the position.
For AAGTGGCGTGAT, the binding signal was 155 Kd / Kd of best base at the position.
AAGGGGCGTGAT was tested, and the Kd was roughly 2.3 nM.
TAGGGGCGTGAT was tested, and the binding signal was 2.68 Kd / Kd of best base at the position.
AAGGTGCGTGAT was tested, and the binding signal was 62.2 Kd / Kd of best base at the position.
AAGGGGCCTGAT was tested, and the binding signal was 164 Kd / Kd of best base at the position.
For AAGGAGCGTGAT, the binding signal was 52 Kd / Kd of best base at the position.
With AAGGGCCGTGAT the binding signal was 107 Kd / Kd of best base at the position.
For AAGGGGAGTGAT, the binding signal was 103 Kd / Kd of best base at the position.
For AAGGGGCGTAAT, the binding signal was 130 Kd / Kd of best base at the position.
AAGGGGCGTGAA was tested, and the binding signal was 2.74 Kd / Kd of best base at the position.
With AAGAGGCGTGAT the binding signal was 8.29 Kd / Kd of best base at the position.
For ACGGGGCGTGAT, the binding signal was 2.33 Kd / Kd of best base at the position.
For AAGGGGCGCGAT, the binding signal was 170 Kd / Kd of best base at the position.
For AAGGGGCGGGAT, the binding signal was 85.9 Kd / Kd of best base at the position.
AAGGCGCGTGAT was tested, and the binding signal was 108 Kd / Kd of best base at the position.
With AAGGGGCATGAT the binding signal was 318 Kd / Kd of best base at the position.
In the case of AAAGGGCGTGAT, the binding signal is reported as 3.42 Kd / Kd of best base at the position.
AAGGGTCGTGAT was tested, and the binding signal was 116 Kd / Kd of best base at the position.
For AAGGGGCGTGAG, the binding signal was 1.09 Kd / Kd of best base at the position.
ATGGGGCGTGAT was tested, and the binding signal was 2.01 Kd / Kd of best base at the position.
AACGGGCGTGAT was tested, and the binding signal was 16.2 Kd / Kd of best base at the position.
